Our source for the Potency and outcome values is PubChem BioAssay (NCATS).

Records with an inconclusive call do not appear. The source made the active and inactive calls. Calls come from the whole dose curve; as a rule, active = well fitted curve in the direction sought with a large enough effect; inconclusive = small, poorly fitted or top-dose-only effect, or another doubt; inactive = no such curve, though single readings can be large; an effect the other way counts as inactive or inconclusive.

Assay [1] deals with Lysine-specific demethylase 5B (Homo sapiens) (UniProt Q9UGL1). As to the kind of experiment: Optimization screen for KDM5B Histone Demethylases FDH coupled qHTS against the LOPAC library (AID 1347166). Note: potency is the fitted concentration of half-maximal effect. Put shortly:
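KDM5BDeltaAP (200nM final) in 50mM HEPES pH 7.5, 0.01% Tween-20 was preincubated with compound for 10 min at room temperature. A substrate mix of 12.5uM H3K4Me3, 25uM a-ketoglutarate, ascorbate, Fe2+, NAD+ and formaldehyde dehydrogenase was then added. NADH fluorescence (340/450 nm) was read initially and after 30 min.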
A general note: qHTS replaces the single test concentration by a dilution series.

The nature of assay [2]: qHTS to identify inhibitors of the type 1 interferon - major histocompatibility complex class I in skeletal muscle: primary screen against the NCATS LOPAC collection (AID 1347405).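 Note: human myoblasts with HiBiT tag on endogenous HLA-B stimulated by IFN-beta; lytic HiBiT luminescence reporting HLA-B protein level.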 Note: potency is the fitted concentration of half-maximal effect. Put shortly:
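First, engineered myoblasts carrying HLA-B-HiBiT were seeded in medium lacking dexamethasone with 4 ng/ml IFN-beta. After 1 hr, compounds were pinned in (top 46 uM final, 7 points). After 24 hrs at 37 C, luminescence was measured following 10 min lysis.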

A short description of assay [3]: qHTS to identify inhibitors of the type 1 interferon - major histocompatibility complex class I in skeletal muscle: primary screen against the NCATS Pharmaceutical Collection (AID 1347407).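 Note: luminescence of HiBiT knocked into endogenous HLA-B as interferon-induced MHC class I level.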 The essentials:
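A qHTS format is used: 8-point, 1:5 compound series with 46 uM top final concentration, applied alongside 4 ng/ml IFN-beta to HLA-B*08:01-HiBiT knock-in myoblasts. Luminescence is measured after 24 h treatment.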

Assay [4] can be described thus: qHTS for inhibitors of adenylyl cyclases using a fission yeast platform: a pilot screen against the NCATS LOPAC library (AID 1347410). Put shortly:
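Inhibition of GNAS-stimulated AC9 activity in S. pombe was inferred from derepression of a PKA-repressed fbp1-GFP reporter, measured as cytometric fluorescence after 18 h at 30C with compounds at up to 57 µM.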

For assay [5], the target named is Protein phosphatase 1D (Homo sapiens) (UniProt O15297). The assay is described as follows: RapidFire Mass Spectrometry qHTS Assay for Modulators of WT P53-Induced Phosphatase 1 (WIP1) (AID 1347424).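 Note: amount of dephosphorylated VEPPL-S-QETFS peptide product formed by WIP1.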 Note: potency is the fitted concentration of half-maximal effect. The essentials: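 Mass-spectrometric measurement of dephosphorylated peptide after a 5 min room-temperature reaction of 10 nM WIP1 with 2 uM phosphopeptide, following 1 h compound preincubation in 30 mM MgCl2 buffer.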
Chain of Protein phosphatase 1D (Homo sapiens) (O15297 whole entry, looked up): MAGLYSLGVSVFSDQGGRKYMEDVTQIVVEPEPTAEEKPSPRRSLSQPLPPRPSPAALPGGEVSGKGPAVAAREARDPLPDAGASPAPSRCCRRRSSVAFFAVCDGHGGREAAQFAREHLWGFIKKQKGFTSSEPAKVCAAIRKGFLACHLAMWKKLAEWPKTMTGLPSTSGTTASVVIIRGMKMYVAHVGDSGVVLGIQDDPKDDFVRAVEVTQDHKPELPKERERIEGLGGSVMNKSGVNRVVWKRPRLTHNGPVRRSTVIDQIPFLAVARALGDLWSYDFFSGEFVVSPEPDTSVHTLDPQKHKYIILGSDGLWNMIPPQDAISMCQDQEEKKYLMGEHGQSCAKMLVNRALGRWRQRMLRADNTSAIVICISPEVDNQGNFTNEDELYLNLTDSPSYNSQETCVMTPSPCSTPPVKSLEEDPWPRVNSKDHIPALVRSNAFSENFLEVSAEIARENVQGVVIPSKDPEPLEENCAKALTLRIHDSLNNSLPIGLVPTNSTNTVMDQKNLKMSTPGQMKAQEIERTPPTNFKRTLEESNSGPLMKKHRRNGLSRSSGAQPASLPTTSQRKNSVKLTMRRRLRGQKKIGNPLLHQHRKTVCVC

Assay [6] can be described thus: Validation qHTS assay for inhibitors of Activation Induced Cytidine Deaminase (AID): UDG Counterscreen signal (AID 1347427). The essentials: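 Fluorescence at 560 nm excitation, 665 nm emission reports UDG signal after 250 mM NaOH (2x) addition and 30 min. Enzymes (AID 1 uM, UDG 2 U/mL, at 4/3x) preincubated 10 min with compound, then 4 h with 4x 250 nM DJC20/DJC23 substrate at room temperature.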

Assay [7] deals with Single-stranded DNA cytosine deaminase (Homo sapiens) (UniProt Q9GZX7). The assay is described as follows: Validation qHTS assay for inhibitors of Activation Induced Cytidine Deaminase (AID): AID signal (AID 1347429). Put shortly: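 Steps: dispense AID with UDG; pin-transfer compound up to 114 uM final; add DJC20/DJC23 substrate and hold 4 hr at room temperature; add NaOH, hold 30 min; read FRET signal (540/590 nm).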
Chain of Single-stranded DNA cytosine deaminase (Homo sapiens) (Q9GZX7 whole entry, looked up): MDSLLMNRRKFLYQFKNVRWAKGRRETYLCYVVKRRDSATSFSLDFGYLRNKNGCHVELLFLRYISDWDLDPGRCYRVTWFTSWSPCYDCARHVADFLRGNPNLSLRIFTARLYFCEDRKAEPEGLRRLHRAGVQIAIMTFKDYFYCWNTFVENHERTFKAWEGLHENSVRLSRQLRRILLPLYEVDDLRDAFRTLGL

A short description of assay [8]: Primary qHTS for inhibitors of La Crosse Virus (LACV) - induced cell death in SH-SY5Y cells (AID 1508616). Note: potency is the fitted concentration of half-maximal effect. The essentials:
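SH-SY5Y, 6000 cells/well; cpd via pin tool in DMSO; LACV 0.01 MOI; 6 d 37C 5% CO2; ATPLite, 5 min RT; luminescence normalized to ±virus DMSO controls.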

The target of assay [9] is Calcium and integrin-binding protein 1 (Homo sapiens) (UniProt Q99828). The assay is described as follows: Primary qHTS for Identification of Calcium Integrin Binding Protein 1 (CIB1) Competitor (AID 1508620).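 Note: GST tagged CIB1 binding a fluorescein labelled alphaIIb integrin peptide tracer; top concentration of the series differs between compounds.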 The essentials: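 Fluorescence polarization competition: CIB1-GST (1 uM final) preincubated with compound 15 min at room temperature, then FITC-labeled alphaIIb peptide (100 nM final) added for another 15 min. Polarization read at Ex 480/Em 540.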
Chain of Calcium and integrin-binding protein 1 (Homo sapiens) (Q99828 whole entry, looked up): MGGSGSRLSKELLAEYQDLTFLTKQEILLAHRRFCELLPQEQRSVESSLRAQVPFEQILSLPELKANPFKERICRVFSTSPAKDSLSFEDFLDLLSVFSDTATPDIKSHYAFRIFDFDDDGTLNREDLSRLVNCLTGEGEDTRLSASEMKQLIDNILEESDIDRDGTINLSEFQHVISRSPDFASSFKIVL

For assay [10] the target is unchanged. As to the kind of experiment: Validation qHTS for Identification of Calcium Integrin Binding protein 1 (CIB1) Competitor (AID 1508618). Put shortly:
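Fluorescence polarization with 1 uM CIB1-GST and 100 nM FITC-alphaIIb peptide in HEPES pH 7.4, NaCl, 5 mM CaCl2, Tween20. Compounds at up to 114 uM final, preincubated with protein 15 min; read after 15 min more at RT.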

Assay [11] is described as follows: Confirmatory qHTS for small molecule stabilizers of the endoplasmic reticulum resident proteome: Secreted ER Calcium Modulated Protein (SERCaMP) assay (AID 1508628). Note: potency is the fitted concentration of half-maximal effect; nearly all actives have a fitted effect of over 40% in size. Put shortly:
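Reporter secretion upon ER calcium depletion (100 nM thapsigargin, 4 h, 37C) is measured as medium luminescence with coelenterazine, after 16 h compound pretreatment of SH-SY5Y-GLuc-SERCaMP cells; primary at three concentrations up to 38.3 uM, follow-up at 11 (up to 76.6 uM).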

Chain of Lysine-specific demethylase 5B (Homo sapiens) (Q9UGL1 whole entry, looked up): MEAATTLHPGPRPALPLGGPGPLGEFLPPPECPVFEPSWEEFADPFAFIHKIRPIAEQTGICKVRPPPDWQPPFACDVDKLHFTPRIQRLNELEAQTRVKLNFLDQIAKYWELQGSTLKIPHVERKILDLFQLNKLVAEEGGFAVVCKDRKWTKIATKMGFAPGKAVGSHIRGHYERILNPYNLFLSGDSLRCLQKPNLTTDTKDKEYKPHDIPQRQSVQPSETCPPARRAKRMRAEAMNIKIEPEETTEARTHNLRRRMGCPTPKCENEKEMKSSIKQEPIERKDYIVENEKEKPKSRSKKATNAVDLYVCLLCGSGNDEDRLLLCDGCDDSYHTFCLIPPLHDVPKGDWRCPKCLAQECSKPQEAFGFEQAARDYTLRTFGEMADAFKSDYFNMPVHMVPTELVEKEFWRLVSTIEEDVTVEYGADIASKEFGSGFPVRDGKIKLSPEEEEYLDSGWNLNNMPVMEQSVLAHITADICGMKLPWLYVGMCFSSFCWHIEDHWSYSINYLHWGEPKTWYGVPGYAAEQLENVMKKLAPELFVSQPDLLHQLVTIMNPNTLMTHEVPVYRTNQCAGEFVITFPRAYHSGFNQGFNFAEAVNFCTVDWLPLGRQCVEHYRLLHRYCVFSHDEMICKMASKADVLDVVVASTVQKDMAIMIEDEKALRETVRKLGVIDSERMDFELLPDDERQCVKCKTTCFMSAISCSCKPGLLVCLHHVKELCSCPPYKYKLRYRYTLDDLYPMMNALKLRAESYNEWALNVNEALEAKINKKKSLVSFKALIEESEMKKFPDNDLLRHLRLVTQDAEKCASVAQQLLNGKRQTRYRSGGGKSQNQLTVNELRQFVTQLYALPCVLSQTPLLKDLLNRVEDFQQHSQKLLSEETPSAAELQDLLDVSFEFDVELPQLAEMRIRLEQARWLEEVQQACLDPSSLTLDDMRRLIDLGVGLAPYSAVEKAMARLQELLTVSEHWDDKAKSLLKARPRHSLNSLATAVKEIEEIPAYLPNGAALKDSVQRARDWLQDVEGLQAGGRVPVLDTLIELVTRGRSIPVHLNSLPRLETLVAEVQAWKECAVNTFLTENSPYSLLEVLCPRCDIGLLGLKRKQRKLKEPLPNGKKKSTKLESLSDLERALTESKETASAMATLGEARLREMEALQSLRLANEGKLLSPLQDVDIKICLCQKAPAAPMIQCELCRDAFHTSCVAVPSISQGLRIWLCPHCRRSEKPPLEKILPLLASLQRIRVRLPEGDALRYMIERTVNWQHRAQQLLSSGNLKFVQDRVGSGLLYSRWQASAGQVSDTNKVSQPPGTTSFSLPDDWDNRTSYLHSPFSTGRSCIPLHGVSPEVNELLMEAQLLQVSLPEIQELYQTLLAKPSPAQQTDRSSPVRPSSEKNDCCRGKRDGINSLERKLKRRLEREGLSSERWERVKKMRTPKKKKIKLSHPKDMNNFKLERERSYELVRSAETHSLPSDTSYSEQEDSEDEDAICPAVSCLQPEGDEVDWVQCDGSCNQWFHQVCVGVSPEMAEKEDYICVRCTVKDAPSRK

Consider `C=CCc1ccccc1OCC(O)CNC(C)C` (configuration not stated), for which the Potency entry in assay [1], in [2], in assay [3], in assay [5], in [7] and in assay [8] was “inactive” in each case. The Potency result in assay [9] is “inactive”. Besides, the outcome in assay [4] and in assay [6] was inactive.
As to `CCCCNc1ccc(C(=O)OCCN(C)C)cc1`, the Potency entry in assay [1], in assay [2], in [3], in assay [5], in assay [7] and in [8] was “inactive” throughout. The Potency result in assay [9] was “inactive”. For the same compound, the compound was called inactive in assay [4] and in assay [6].
Regarding `Cc1scc2c1N(C(=O)CN1CCN(C)CC1)c1ccccc1NC2=O`, the Potency entry in assay [1], in assay [2], in assay [3], in assay [5], in [7] and in assay [8] was “inactive” in each case. Besides, in [9], the Potency result was “inactive”. Also, the compound was called inactive in assay [4] and in assay [6].
`C[C@]12CC[C@@H]3c4ccc(O)cc4C[C@@H](CCCCCCCCCS(=O)CCCC(F)(F)C(F)(F)F)[C@H]3[C@@H]1CC[C@@H]2O` (some centres not stated): the Potency result in assay [1], in assay [2], in assay [3], in assay [5], in [7] and in [8] was “inactive” in each case. Also, in assay [9], the Potency result was “inactive”. In addition, the call in assay [4], in assay [6] and in assay [10] was inactive.
For `NC(N)=NC(=O)Cc1c(Cl)cccc1Cl`, the Potency result in assay [1], in assay [2], in assay [3], in assay [5], in [7] and in assay [8] was “inactive” in each case. Also, the Potency result in [9] was “inactive”. The compound was classed as inactive in assay [4], in assay [6] and in [10].
With `Nc1nc(N)c2nc(-c3ccccc3)c(N)nc2n1`, the Potency in [1] was 39.8 µM (active). The Potency entry in [2], in assay [3], in assay [5], in assay [8] and in assay [9] was “inactive” throughout. The result in assay [4], in [6] and in [10] was inactive.
Take `c1cc(CN2CCCCC2)cc(OCCCNc2nc3ccccc3s2)c1`: the Potency entry in assay [1], in [2], in assay [3], in assay [5], in [7] and in assay [8] was “inactive” each time. Besides, the Potency result in assay [9] was “inactive”. Moreover, the compound was called inactive in assay [4] and in assay [6]. In addition, the Potency in [11] was 12.6 µM (active).
Consider `Nc1ncn([C@@H]2O[C@H](CO)[C@@H](O)[C@H]2O)c(=O)n1`, for which the Potency entry in [1], in [3], in assay [5], in assay [7] and in assay [9] was “inactive” throughout. Further, the Potency is 8.91 µM (active) in assay [2] and 1.12 µM (active) in assay [8]. Besides, the outcome in assay [4] and in [6] was inactive.
For `NS(=O)(=O)c1cc2c(cc1Cl)NC(C1CC3C=CC1C3)NS2(=O)=O` (configuration not stated), the Potency entry in assay [1], in [2], in assay [3], in assay [5], in [7] and in assay [8] was “inactive” each time. Besides, the Potency entry in assay [9] was “inactive”. Moreover, the compound was classed as inactive in assay [4], in [6] and in [10].
`CCc1cccc(N(C)C(N)=Nc2cccc3ccccc23)c1`: the Potency result in assay [1], in assay [2], in assay [3], in assay [5], in [7] and in assay [8] was “inactive” throughout. The Potency entry in assay [9] is “inactive”. In addition, the compound was called inactive in assay [4] and in assay [6]. The Potency in assay [11] was 15.8 µM (active).
For `Cc1ccc(Cl)c(Nc2ccccc2C(=O)O)c1Cl`, the Potency entry in assay [1], in assay [2], in [3], in assay [7], in assay [8] and in assay [9] was “inactive” in each case. Besides, the compound was classed as inactive in assay [4] and in [6]. In assay [5], the Potency was 17.8 µM (active).
With `CCN(CC)CCNC(=O)c1ccc(NC(C)=O)cc1`, the Potency entry in [1], in assay [2], in [3], in [5], in [7] and in assay [8] was “inactive” throughout. For the same compound, the Potency result in [9] was “inactive”. Moreover, the compound was called inactive in [4] and in assay [6].
For the compound `COc1cc(Cc2cnc(N)nc2N)cc(OC)c1OC`, the Potency entry in assay [1], in assay [2], in assay [3], in assay [5], in [7] and in assay [8] was “inactive” throughout. Moreover, the Potency entry in assay [9] is “inactive”. Moreover, the compound was called inactive in [4], in [6] and in [10].
Turning to `CN1C[C@H](C(=O)N[C@]2(C)O[C@@]3(O)[C@@H]4CCCN4C(=O)[C@H](Cc4ccccc4)N3C2=O)C[C@@H]2c3cccc4[nH]cc(c34)C[C@H]21`, the Potency entry in assay [1], in [2], in [3], in assay [5], in assay [7] and in assay [8] was “inactive” throughout. Besides, the Potency entry in assay [9] was “inactive”. Also, the outcome in [4] and in [6] was inactive. Moreover, the Potency in assay [11] was 25.1 µM (active).
As to `CC(C)NCC(O)c1cc(O)cc(O)c1` (configuration not stated), the Potency entry in assay [1], in assay [2], in assay [3], in assay [5], in [7] and in [8] was “inactive” in each case. For the same compound, the compound was classed as inactive in [4], in assay [6] and in assay [10].
